Compound activity from PubChem BioAssay.
CSC inhib = cancer stem cell inhibition; cancer stem cell-like cells viability, luminescence; inhibition, % at 7.5 µM; hit rate 1.1% among 300,000; AID 2717; in the data active = inhibition above about 75%; inconclusive = no clear call, values can overlap the other calls; tested in HMLE shEcad cells
PP1 inh = PP1-alpha (human) inhibition in PP5 counter-screen | purified PP1alpha, OMFP fluorescence | hit rate 0.9% among 320,000 | inhibition, % at 6.7 µM | P62136;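 active = inhibition above the mean inhibition of all tested compounds plus 3 SD, computed separately for each screening campaign, cut at about 15% in these data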
PP5 primary = blocks human protein phosphatase 5 activity; P53041; purified PP5c, OMFP substrate fluorescence; inhibition, % at 6.7 µM; hit rate 0.18% among 320,000;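 active = inhibition above the campaign's mean inhibition across all tested compounds plus 3 SD, cut at about 9.5% in these data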;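 also: 0% = DMSO only and 100% = 100 µM cantharidin control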
Target sequence (P53041 whole entry, looked up): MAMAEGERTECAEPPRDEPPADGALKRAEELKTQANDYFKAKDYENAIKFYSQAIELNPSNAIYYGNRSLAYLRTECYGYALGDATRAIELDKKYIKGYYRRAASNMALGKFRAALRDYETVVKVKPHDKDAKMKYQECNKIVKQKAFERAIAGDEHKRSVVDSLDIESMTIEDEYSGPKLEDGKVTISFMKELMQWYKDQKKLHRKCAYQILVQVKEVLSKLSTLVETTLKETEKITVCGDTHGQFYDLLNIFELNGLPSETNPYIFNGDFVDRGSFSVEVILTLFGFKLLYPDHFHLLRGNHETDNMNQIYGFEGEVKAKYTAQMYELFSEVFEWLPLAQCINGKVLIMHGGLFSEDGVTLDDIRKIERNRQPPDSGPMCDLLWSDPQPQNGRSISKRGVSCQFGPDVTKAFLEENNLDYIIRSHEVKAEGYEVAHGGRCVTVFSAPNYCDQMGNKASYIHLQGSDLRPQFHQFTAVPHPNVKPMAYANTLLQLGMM
SKKanGAS inh = blocks kanamycin growth of S. pyogenes SKKanGAS strain; AID 1662; hit rate 1.3% among 300,000; BacTiter-Glo, 6 h; inhibition, % at 7.5 µM;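 active = mean replicate score, as percent of positive control median, at least 50; inconclusive = mean below 50 but one replicate at or above 50; inactive = mean and every replicate below 50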;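 also: strain carries kanamycin resistance gene driven by streptokinase promoter and grows in 40 µg/ml kanamycin; loss of luminescence reflects streptokinase promoter inhibition or plain growth inhibition; 0% = median of DMSO wells and 100% = positive control at its reference dose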
Beta apoptosis = blocks beta cell apoptosis | INS-1E cytokine-induced death, ATP luminescence, 48 h; percent of positive-control rescue, neutral wells zero | protection from apoptosis, % (no concentration beside the values) | hit rate 0.8% among 300,000;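 active = Every replicate reaches about 75%, or at least half do and their mean reaches it too, limit read from the data; inconclusive = At least half of replicates reach the limit but their mean does not; inactive = Under half of replicates reach the limit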;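 also: 0% = cytokine-treated negative control wells and 100% = positive control rescue; higher means more ATP so stronger rescue from cytokine killing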
* marks the source's active call; other numbers are inactive results; ? = inconclusive; . = no result shown. Most compounds without a hit are left out; they make up all but 3.1% or so of the library.

SMILES	CSC inhib	PP1 inh	PP5 primary	SKKanGAS inh	Beta apoptosis
CCCOC(=O)c1ccc(Oc2cn[nH]c2-c2ccc(OC)cc2O)cc1	104*	-1	8	59*	1
C=CCC(=O)NC1CCCc2c1cnn2-c1cc(F)cc(F)c1 (stereo not given)	8	3	-2	2	-2
COC(=O)C1CCCCN1C(=O)c1cc(COc2cccc3cccnc23)on1 (stereo not given)	-3	-2	-2	0	-3
C/C(=C/CCC(C)C1CCC2(C)C3CCC4C(C)(C)C(=O)CCC4(C)C3=CCC12C)C(=O)O (stereo not given)	.	.	.	105*	.
COc1ccc(-c2cn(CCc3c[nH]c4ccccc34)nn2)cc1	96*	0	6	-4	1
COc1ccccc1C1c2ccc3ccccc3c2Oc2ncn(CCN(C)C)c(=N)c21 (stereo not given)	85*	2	2	5	45
COc1cccc(-c2sc3ccccc3c2-c2ccc(OCCN3CCCCC3)cc2)c1	104*	.	.	.	28
O=C(COC(=O)c1c2c(nc3ccccc13)CCCC2)Nc1ccc2c(c1)OCO2	13	2	4	18	9
CC(=O)NC(=S)Nc1ccc(NC(=S)NC(=O)/C=C/c2ccco2)cc1	6	5	0	83*	21
CC(/C=N/NC(=O)c1cc(-c2ccc(C)s2)[nH]n1)=C\c1ccccc1	87*	2	-1	-2	20
Clc1ccc(-c2nnnn2-c2ccc(Cl)c(Cl)c2)cc1Cl	?	4	2	58*	11
COc1ccc(S(=O)(=O)Nc2ccccc2C(=O)Nc2nc(-c3ccc(F)cc3)cs2)cc1OC	-11	11	4	36	46
COc1cc(/C=C2/SC(=S)N(Cc3ccccc3)C2=O)ccc1OS(C)(=O)=O	29	3	-2	-3	-7
O=[N+]([O-])c1cc(C(F)(F)F)ccc1NCCc1c[nH]c2ccc(O)cc12	70	4	6	21	-7
O=C(COC(=O)CNC(=O)c1ccccc1)NCCCc1ccccc1	-16	.	.	.	-9
COC(=O)C1CSC(c2ccc(Cl)cc2)N1C(=O)c1ccccc1 (stereo not given)	-14	6	-2	-7	-4
COc1ccc(OCCN2C(=O)c3ccccc3C2=O)cc1	0	0	0	-6	.
O=C(N/N=C/c1ccc(-c2ccc(Br)cc2)o1)c1ccc2c(c1)OCO2	8	16*	5	2	4
CCOCCCNC(=O)c1cc2c(-c3ccc(Cl)cc3)nn(C)c2s1	14	-1	4	-2	0
CCOCCN1CCN(c2c(CC)c(C)nc3cc(-c4cc(OC)cc(OC)c4)nn23)CC1	-4	4	5	7	5
COc1ccc(N2CCN(c3ncnc4c3[nH]c3ccccc34)CC2)cc1	9	0	3	5	102*
COc1ccc(NC(=O)c2cc(C)nc3ccccc23)cc1S(=O)(=O)N1CCOCC1	-6	.	.	.	1
O=C1OC2(c3ccccc31)c1cc(I)c(O)c(I)c1Oc1c2cc(I)c(O)c1I	25	-35	-20	.	27
O=C(NCC1CC1)c1ccccc1Cl	-10	-3	-2	-1	-5
Cc1ccc(CNC(=O)COC(=O)Cc2ccc(-c3ccccc3)cc2)cc1	22	16*	-6	3	-2
SMILES	CSC inhib	PP1 inh	PP5 primary	SKKanGAS inh	Beta apoptosis
CC12CCC(C/C1=N\N=C1\NC(=O)/C(=C\c3ccc(Cl)cc3)S1)C2(C)C (stereo not given)	122*	2	5	106*	6
O=C(NCc1ccco1)c1nc2c(nnn2Cc2ccccc2Cl)c(=O)[nH]1	94*	9	2	2	10
CC(C)Sc1cc(N2CCCC2)nc(-c2ccccc2Cl)n1	9	-2	4	-11	1
O=C(OCc1ccc(COC(=O)c2ccc(O)cc2)cc1)c1ccc(O)cc1	7	-1	4	58*	-1
N#C/C(=C(/O)CCl)c1nc2ccccc2[nH]1	79*	-2	-1	3	0
Cc1cccc(/C=N/NC(=O)c2c(-c3ccccc3)noc2C)c1O	-12	1	0	8	92*
O=C(/C=C/c1cccs1)NC(=S)Nc1ccc(S(=O)(=O)Nc2ccccc2C(F)(F)F)cc1	43	12	3	59*	-7
O=C(NNC(=S)NC(=O)c1ccccc1)c1cccc([N+](=O)[O-])c1	0	1	0	?	1
Cc1ccc(NC(=O)c2nc(S(=O)(=O)Cc3ccccc3C)ncc2Cl)cc1C	103*	3	1	68*	52
CN(C)C=Nc1ncc2c3ccccc3n(CCN(C)C)c2c1C#N	7	1	-4	5	-4
CCN(CC)CCC(=O)Nc1cccc2c1C(=O)c1ccccc1C2=O	25	-1	0	5	98*
CC(=O)c1c(C)[nH]c(C(=O)OCCCCN2C(=O)c3ccccc3C2=O)c1C	-1	-4	1	-5	104*
O=C1c2ccccc2NC(c2ccc(-c3ccccc3F)o2)N1O (stereo not given)	10	2	0	.	-2
COc1cccc(Nc2nc(-c3ccc(O)cc3)cs2)c1	117*	1	3	4	7
Cc1cccc(NC(=O)CSc2ccc3nnc(-c4cccnc4)n3n2)c1	-4	-4	2	4	2
Cc1c(N/N=C(\C#N)C(=O)c2ccc(Cl)cc2)c(=O)n(-c2ccccc2)n1C	26	12	0	100*	76*
CC(C)(C)NC(=O)CN(c1cccc([N+](=O)[O-])c1)S(=O)(=O)c1ccccc1	6	-1	1	2	.
Cc1ccc(C)c(NC(=S)N2CCN(c3cccc(C(F)(F)F)c3)CC2)c1	1	1	1	-4	-7
Cc1ccc(C)c(S(=O)(=O)N2CCN(C(=O)C3CCN(C(=O)c4ccc(F)cc4)CC3)CC2)c1	-6	-3	0	-1	7
CC(C)c1ccc(C(=O)NCCCN2CCOCC2)cc1	7	-3	3	-1	-1
CC(=O)NC(c1ccccc1)c1cc(Cl)c2cccnc2c1O (stereo not given)	104*	14	5	79*	98*
Cc1[nH]c(-c2ccc(F)cc2)cc1C(=O)N1CCN(c2ccc(Cl)cc2)CC1	22	.	.	54*	-7
O=C(NCc1cccnc1)/C(=C\c1ccc(-c2cccc(Cl)c2)o1)S(=O)(=O)c1ccccc1	101*	3	1	-6	104*
O=[N+]([O-])c1ccc2c(c1N1CCCCC1)=NC1(CCCCC1)[N+]=2[O-]	-10	-4	0	-7	-5
CCN(CC)c1ccc(/C=C(\C#N)c2ccccn2)cc1	78*	2	7	6	28
CC(C)(C)OC(=O)NCc1ccc(CNC(=O)c2nc[nH]c2C(=O)N2CCc3ccccc3C2)cc1	-4	1	-2	.	1
Cc1nn(-c2ccccc2)c(C)c1/C=N/NC(=O)CSc1nnc(SCc2ccc(Cl)cc2)s1	14	17*	3	23	-1
